Experiment [1] has as its target Serine/threonine-protein kinase PLK3 (Homo sapiens) (UniProt Q9H4B4). Particulars: at 1 µM; call rule not given here.
Experiment [2] has the same target. Particulars: at 10 µM.
The target in experiment [3] is T1, cAMP-dependent protein kinase catalytic subunit PRKX (Homo sapiens) (UniProt P51817).
T1 sequence (whole entry): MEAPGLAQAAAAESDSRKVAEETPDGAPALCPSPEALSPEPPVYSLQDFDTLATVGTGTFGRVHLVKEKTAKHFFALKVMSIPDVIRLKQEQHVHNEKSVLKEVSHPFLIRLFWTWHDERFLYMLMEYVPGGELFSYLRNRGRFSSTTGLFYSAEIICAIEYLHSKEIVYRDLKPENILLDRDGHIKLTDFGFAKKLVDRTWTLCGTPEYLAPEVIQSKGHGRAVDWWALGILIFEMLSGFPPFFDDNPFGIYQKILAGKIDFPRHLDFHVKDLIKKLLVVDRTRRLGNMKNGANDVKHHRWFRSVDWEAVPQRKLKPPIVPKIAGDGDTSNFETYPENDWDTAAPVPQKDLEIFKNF
Particulars: at 1 µM.

Experiment [4] addresses T1, cAMP-dependent protein kinase catalytic subunit PRKX (Homo sapiens). Particulars: at 10 µM.
Experiment [5] deals with Protein-tyrosine kinase 2-beta (Homo sapiens) (UniProt Q14289). Particulars: at 1 µM.
Sequence of Protein-tyrosine kinase 2-beta (Homo sapiens) (Q14289 whole entry, looked up): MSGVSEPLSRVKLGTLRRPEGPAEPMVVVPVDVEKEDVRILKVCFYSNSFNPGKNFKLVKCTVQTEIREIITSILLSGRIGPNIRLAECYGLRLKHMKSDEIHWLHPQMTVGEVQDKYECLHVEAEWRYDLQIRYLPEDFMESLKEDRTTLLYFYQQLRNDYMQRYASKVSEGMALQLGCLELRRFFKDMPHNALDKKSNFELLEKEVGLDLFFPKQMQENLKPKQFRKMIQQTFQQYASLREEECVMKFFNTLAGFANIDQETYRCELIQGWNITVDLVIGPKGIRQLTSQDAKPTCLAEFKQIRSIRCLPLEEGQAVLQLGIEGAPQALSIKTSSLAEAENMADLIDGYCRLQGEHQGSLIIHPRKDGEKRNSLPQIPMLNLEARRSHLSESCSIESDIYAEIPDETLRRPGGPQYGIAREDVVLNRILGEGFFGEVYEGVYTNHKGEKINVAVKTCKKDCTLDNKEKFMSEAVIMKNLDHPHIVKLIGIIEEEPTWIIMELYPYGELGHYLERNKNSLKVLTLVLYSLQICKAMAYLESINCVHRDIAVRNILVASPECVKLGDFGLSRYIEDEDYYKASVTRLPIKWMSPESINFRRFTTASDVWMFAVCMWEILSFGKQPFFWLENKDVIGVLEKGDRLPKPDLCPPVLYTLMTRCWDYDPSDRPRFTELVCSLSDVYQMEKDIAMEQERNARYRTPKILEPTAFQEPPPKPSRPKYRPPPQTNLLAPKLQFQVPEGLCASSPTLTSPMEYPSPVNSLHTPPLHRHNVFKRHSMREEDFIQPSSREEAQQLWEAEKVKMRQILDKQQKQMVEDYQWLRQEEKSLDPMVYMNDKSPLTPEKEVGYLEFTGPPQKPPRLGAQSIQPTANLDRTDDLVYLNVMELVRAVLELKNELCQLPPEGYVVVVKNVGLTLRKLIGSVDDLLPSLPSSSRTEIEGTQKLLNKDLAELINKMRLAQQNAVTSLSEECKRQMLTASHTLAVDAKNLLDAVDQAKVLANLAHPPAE
Experiment [6] has the same target. Particulars: at 10 µM.
Experiment [7] has as its target Receptor-interacting serine/threonine-protein kinase 2 (Homo sapiens) (UniProt O43353). Particulars: at 1 µM.
Experiment [8] shares this target. Particulars: at 10 µM.
The target in experiment [9] is Rho-associated protein kinase 1 (Homo sapiens) (UniProt Q13464). Particulars: at 1 µM.
Sequence of Rho-associated protein kinase 1 (Homo sapiens) (Q13464 2-1354 limits assumed): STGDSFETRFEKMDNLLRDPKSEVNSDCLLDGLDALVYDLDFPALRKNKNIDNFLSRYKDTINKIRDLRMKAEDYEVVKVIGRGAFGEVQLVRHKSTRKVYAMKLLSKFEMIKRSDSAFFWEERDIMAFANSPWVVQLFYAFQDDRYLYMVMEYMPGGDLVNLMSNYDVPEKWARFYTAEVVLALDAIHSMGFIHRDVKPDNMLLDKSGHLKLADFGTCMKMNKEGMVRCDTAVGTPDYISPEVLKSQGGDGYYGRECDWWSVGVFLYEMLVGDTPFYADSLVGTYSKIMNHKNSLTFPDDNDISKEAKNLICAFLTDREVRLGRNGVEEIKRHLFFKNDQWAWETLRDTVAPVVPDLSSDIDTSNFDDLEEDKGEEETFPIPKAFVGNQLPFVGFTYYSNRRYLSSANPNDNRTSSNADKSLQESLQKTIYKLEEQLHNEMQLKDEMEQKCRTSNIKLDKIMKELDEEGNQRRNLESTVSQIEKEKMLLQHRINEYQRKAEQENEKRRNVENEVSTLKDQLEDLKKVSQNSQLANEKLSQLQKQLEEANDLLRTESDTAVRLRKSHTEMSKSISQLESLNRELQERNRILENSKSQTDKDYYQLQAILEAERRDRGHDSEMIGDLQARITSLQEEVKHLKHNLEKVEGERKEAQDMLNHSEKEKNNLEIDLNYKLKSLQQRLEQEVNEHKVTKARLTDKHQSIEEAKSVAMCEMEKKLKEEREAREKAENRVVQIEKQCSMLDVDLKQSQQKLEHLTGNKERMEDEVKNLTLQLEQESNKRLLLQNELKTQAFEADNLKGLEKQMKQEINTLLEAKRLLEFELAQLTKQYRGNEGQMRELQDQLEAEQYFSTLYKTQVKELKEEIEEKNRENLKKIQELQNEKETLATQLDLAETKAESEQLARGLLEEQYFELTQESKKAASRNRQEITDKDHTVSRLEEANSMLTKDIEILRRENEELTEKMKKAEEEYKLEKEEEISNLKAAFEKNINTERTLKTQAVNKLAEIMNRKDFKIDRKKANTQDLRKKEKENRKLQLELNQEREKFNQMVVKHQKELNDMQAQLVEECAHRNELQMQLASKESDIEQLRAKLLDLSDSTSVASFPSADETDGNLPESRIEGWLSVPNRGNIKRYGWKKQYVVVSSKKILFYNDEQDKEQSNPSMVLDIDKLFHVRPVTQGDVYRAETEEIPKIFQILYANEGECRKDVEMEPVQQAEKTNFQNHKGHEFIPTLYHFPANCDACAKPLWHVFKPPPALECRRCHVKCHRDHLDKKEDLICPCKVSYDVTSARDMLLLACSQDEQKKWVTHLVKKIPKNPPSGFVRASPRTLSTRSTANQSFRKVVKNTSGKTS
Experiment [10] shares this target. Particulars: at 10 µM.

Sequence of Serine/threonine-protein kinase PLK3 (Homo sapiens) (Q9H4B4 whole entry, looked up): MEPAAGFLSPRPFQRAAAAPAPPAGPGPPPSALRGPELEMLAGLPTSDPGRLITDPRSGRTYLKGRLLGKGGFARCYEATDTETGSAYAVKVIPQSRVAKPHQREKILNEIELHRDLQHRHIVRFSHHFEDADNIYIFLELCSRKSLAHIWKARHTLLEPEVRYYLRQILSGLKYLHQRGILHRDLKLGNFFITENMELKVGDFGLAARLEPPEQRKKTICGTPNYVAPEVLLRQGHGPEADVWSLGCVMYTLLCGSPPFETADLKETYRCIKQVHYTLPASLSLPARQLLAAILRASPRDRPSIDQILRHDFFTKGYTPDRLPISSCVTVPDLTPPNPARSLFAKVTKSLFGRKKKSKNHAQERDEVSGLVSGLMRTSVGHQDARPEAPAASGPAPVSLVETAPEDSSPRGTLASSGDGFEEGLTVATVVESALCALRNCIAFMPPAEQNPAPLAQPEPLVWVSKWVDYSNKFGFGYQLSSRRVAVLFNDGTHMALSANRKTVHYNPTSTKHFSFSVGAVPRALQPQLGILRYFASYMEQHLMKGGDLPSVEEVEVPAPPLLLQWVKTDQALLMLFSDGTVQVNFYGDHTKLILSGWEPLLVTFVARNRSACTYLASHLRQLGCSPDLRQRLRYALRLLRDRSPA
Sequence of Receptor-interacting serine/threonine-protein kinase 2 (Homo sapiens) (O43353 whole entry): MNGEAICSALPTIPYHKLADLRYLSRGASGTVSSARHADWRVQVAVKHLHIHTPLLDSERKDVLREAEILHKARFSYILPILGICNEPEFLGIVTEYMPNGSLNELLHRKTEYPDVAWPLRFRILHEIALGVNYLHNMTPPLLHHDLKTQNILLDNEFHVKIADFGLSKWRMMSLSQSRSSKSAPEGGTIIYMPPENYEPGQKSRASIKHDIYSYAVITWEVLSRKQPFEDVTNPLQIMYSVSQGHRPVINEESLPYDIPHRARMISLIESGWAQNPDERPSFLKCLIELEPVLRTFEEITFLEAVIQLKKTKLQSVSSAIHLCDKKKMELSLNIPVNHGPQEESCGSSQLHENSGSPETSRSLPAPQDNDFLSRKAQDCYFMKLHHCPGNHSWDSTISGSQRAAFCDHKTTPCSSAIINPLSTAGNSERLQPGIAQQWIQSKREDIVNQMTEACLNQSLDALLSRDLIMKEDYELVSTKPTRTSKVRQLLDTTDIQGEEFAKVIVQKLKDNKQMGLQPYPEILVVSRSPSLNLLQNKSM

With `Oc1ccc(Nc2nc(-c3ccc(Cl)cc3)cs2)cc1`, the residual activity (usually the signal under treatment as a percentage of the control signal) in experiment [1] was 100% (inactive); in experiment [2] it was 94%; in experiment [3] it was 78%; in [4], 118%; in experiment [5] it was 109%; in experiment [6] it was 106%. The residual activity was 107% in [7], 89% in [8], 122% in [9] and 121% in experiment [10].

As to `Cc1ccc(S(=O)(=O)/C=C/C#N)cc1`, the residual activity in [1] is 103% (inactive); in experiment [2], 97%; in experiment [3], 91%; in experiment [4], 101%; in experiment [5], 102%; in experiment [6], 104%. For the same molecule, the residual activity is 88% in [7], 88% in experiment [8], 119% in [9] and 106% in experiment [10].

Turning to `Cn1cnc2cc3c(Nc4cccc(Br)c4)ncnc3cc21`, the residual activity in [1] was 95% (inactive); in [2], 92%; in [3], 108%; in experiment [4], 110%; in experiment [5], 119%; in experiment [6], 77%. Besides, the residual activity in experiment [7] was 26%; in experiment [8] it was 20%; in experiment [9] it was 104%; in experiment [10], 110%.

In the case of `O=C1NC(=O)c2c1c1c3ccccc3[nH]c1c1[nH]c3cc(Br)ccc3c21`, the residual activity was 96% (inactive) in experiment [1]; 83% in experiment [2]; 85% in [3]; 77% in experiment [4]; 71% in [5]; 84% in experiment [6]. Besides, the residual activity was found to be 92% in [7], 93% in experiment [8], 112% in experiment [9] and 93% in experiment [10].

Take `COc1ccc(CNc2nc(N(CCO)CCO)nc3c2ncn3C(C)C)cc1`: the residual activity was 97% (inactive) in experiment [1]; 95% in [2]; 95% in [3]; 101% in experiment [4]; 83% in experiment [5]; 85% in experiment [6]. Also, the residual activity was determined as 83% in [7], 78% in experiment [8], 121% in experiment [9] and 109% in experiment [10].

Consider `CC(=O)O/N=C1\C(=C2\C(=O)Nc3cc(Br)ccc32)Nc2ccccc21`, for which the residual activity was 92% (inactive) in experiment [1]; 99% in experiment [2]; 77% in experiment [3]; 93% in experiment [4]; 79% in experiment [5]; 32% in experiment [6]. The residual activity came to 92% in [7], 84% in [8], 123% in experiment [9] and 119% in experiment [10].

`CO[C@@H]1[C@H](N(C)C(=O)c2ccccc2)C[C@H]2O[C@]1(C)n1c3ccccc3c3c4c(c5c6ccccc6n2c5c31)C(=O)NC4`: the residual activity in [1] was 95% (inactive); in experiment [2], 92%; in experiment [3], 24%; in [4] it was 12%; in [5], 16%; in experiment [6] it was 10%. Besides, the residual activity in [7] was 88%; in experiment [8], 70%; in experiment [9], 110%; in experiment [10] it was 115%.

Take `O=Nc1c(-c2c(O)[nH]c3ccccc23)[nH]c2ccccc12`: the residual activity in [1] was 96% (inactive); in [2], 91%; in experiment [3], 48%; in experiment [4], 33%; in experiment [5] it was 14%; in experiment [6], 2%. Also, the residual activity in experiment [7] is 60%; in experiment [8], 27%; in experiment [9], 108%; in [10] it was 92%.

As to `CCOc1cc2ncnc(Nc3cccc(Br)c3)c2cc1OCC`, the residual activity was 87% (inactive) in experiment [1]; 100% in [2]; 98% in [3]; 78% in experiment [4]; 110% in experiment [5]; 58% in [6]. For the same molecule, the residual activity was 24% in [7], 12% in experiment [8], 94% in [9] and 95% in experiment [10].

As for `COc1ccc(OC)c2c(=S)c3ccccc3[nH]c12`, the residual activity in [1] was 99% (inactive); in experiment [2], 95%; in experiment [3] it was 83%; in experiment [4] it was 83%; in experiment [5] it was 79%; in experiment [6] it was 105%. Further, the residual activity in experiment [7] stood at 85%; in experiment [8], 80%; in experiment [9] it was 122%; in experiment [10], 102%.

As for `O=C(Nc1cccc(Nc2cc(Nc3cccc(C(F)(F)F)c3)ncn2)c1)C1CC1`, the residual activity in [1] was 97% (inactive); in experiment [2], 90%; in experiment [3] it was 102%; in [4] it was 100%; in experiment [5], 104%; in experiment [6], 63%. Also, the residual activity in experiment [7] came to 53%; in experiment [8], 41%; in experiment [9], 101%; in [10], 99%.

With `CN(C)c1ccc(/C=C2\C(=O)Nc3ccccc32)cc1`, the residual activity in experiment [1] was 94% (inactive); in [2] it was 88%; in experiment [3], 92%; in experiment [4], 66%; in experiment [5] it was 103%; in [6] it was 47%. Moreover, the residual activity in experiment [7] came out at 103%; in experiment [8], 83%; in experiment [9], 132%; in experiment [10], 123%.

Take `COc1cc2ncnc(N3CCN(C(=O)Nc4ccc(Oc5ccccc5)cc4)CC3)c2cc1OC`: the residual activity in [1] was 90% (inactive); in [2], 92%; in experiment [3] it was 77%; in experiment [4], 113%; in experiment [5] it was 122%; in experiment [6], 104%. Also, the residual activity in experiment [7] was 84%; in experiment [8], 70%; in experiment [9], 124%.

With `O=C1Nc2cc(Br)ccc2/C1=C1/Nc2ccccc2/C1=N\O`, the residual activity in [1] is 100% (inactive); in experiment [2], 91%; in experiment [3] it was 73%; in experiment [4], 36%; in [5], 10%; in experiment [6] it was 3%. The residual activity turned out to be 78% in experiment [7], 85% in [8], 113% in experiment [9] and 102% in [10].

In the case of `O=C1NC(=O)c2cc(Nc3ccc(F)cc3)c(Nc3ccc(F)cc3)cc21`, the residual activity in [1] is 92% (inactive); in experiment [2], 80%; in [3] it was 90%; in experiment [4], 48%; in experiment [5] it was 119%; in [6] it was 81%. Moreover, the residual activity worked out at 76% in experiment [7], 42% in experiment [8], 108% in experiment [9] and 123% in [10].

Consider `CNc1cc2c(Nc3cccc(Br)c3)ncnc2cn1`, for which the residual activity was 90% (inactive) in experiment [1]; 91% in experiment [2]; 95% in [3]; 75% in experiment [4]; 116% in [5]; 64% in experiment [6]. The residual activity worked out at 43% in [7], 38% in [8], 110% in experiment [9] and 126% in experiment [10].

Values taken from ChEMBL document CHEMBL2218924, “A broad activity screen in support of a chemogenomic map for kinase signalling research and drug discovery” (Biochem J, 2013).
